Laboratory results from PubChem BioAssay AID2235 (The Scripps Research Institute Molecular Screening Center, 2010).
Hit rate of the full screen: of about 320,000 compounds, about 2,800 (0.88%) were called active.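 Rule for the calls: active = inhibition above the mean inhibition of all tested compounds plus 3 SD, computed separately for each screening campaign (cut at about 15% in these data); inactive = the rest.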 Shown is part of a subset that was picked to be rich in actives.

Target: Serine/threonine-protein phosphatase PP1-alpha catalytic subunit (Homo sapiens) (UniProt P62136)
Assay: PP1-alpha phosphatase inhibitors, primary screen, counter-screen for PP5 inhibitor project, biochemical, fluorescence, OMFP substrate, single point (AID 2235)
Details: purified PP1alpha, at 6.7 µM, stronger effect = higher value

Chain of Serine/threonine-protein phosphatase PP1-alpha catalytic subunit (Homo sapiens) (P62136 whole entry, looked up): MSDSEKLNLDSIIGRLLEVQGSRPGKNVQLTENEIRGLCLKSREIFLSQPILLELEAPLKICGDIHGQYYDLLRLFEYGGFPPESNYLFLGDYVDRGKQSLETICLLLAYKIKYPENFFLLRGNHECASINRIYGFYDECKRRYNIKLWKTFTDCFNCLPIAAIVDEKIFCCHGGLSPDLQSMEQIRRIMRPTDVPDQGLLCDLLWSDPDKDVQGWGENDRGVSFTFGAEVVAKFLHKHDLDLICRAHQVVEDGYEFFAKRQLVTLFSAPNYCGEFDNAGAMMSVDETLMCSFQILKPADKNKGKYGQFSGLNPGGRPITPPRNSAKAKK

SMILES | inhibition
O=C(CN1CCN(c2ccc(F)cc2)CC1)Nc1ccccc1 | 2.42% (inactive)
COc1ccc2nc(/N=C(\N)NC(=O)Nc3ccccc3)nc(C)c2c1 | 7.87% (inactive)
Cc1ccc(Nc2nc(CSc3nnnn3-c3ccccc3)cc(=O)[nH]2)cc1 | 37.6% (active)
O=C(Nc1nc(-c2ccco2)c(-c2ccco2)s1)c1ccco1 | 26.9% (active)
O=[N+]([O-])/C=C/c1ccc2c(ccn2Cc2ccccc2)c1 | 18.3% (active)
COCCCn1c(-c2cccs2)nc2nc3ccccc3nc21 | -1.53% (inactive)
O=C(CC(c1ccccc1)c1cc(Cl)ccc1O)NCCN1CCOCC1 (stereo not drawn) | -1.01% (inactive)
C#CCOCCOCCOCCNc1nc(N2CCN(C(=O)[C@H](C(C)C)n3cc(CCO)nn3)CC2)nc(N2CCN(C(=O)[C@H](C(C)C)n3cc(CCO)nn3)CC2)n1 | -0.91% (inactive)
CC(C)c1ccc(/C=C/C(=O)NNC(=O)c2cccnc2)cc1 | -4.56% (inactive)
CC1CCCCN1S(=O)(=O)CCNC(=O)c1ccccc1 (stereo not drawn) | -2.78% (inactive)
C=CCNC(=O)CC12CC3CC(C1)CC(CC(=O)NCC=C)(C3)C2 | -3.18% (inactive)
N#Cc1ccc(Oc2cc(C(F)(F)F)nc(-c3ccccn3)n2)cc1 | -1.29% (inactive)
c1ccc(C(c2ccccc2)N2CCN(Cc3nnnn3C3CCCCC3)CC2)cc1 | 1.36% (inactive)
CCOc1ccc(CNC(=O)C2CCCN(c3nnc(C)c4c(C)n(-c5ccccc5)nc34)C2)cc1 (stereo not drawn) | 1.12% (inactive)
CS(=O)(=O)C1=NN2C(=N)/C(=C\c3ccc(OCCOc4ccccc4)cc3)C(=O)N=C2S1 | 12.2% (inactive)
C#CCOCCOCCOCCNc1nc(N2CCN(C(=O)CCCCCCCCCCNC(=O)[C@H]([C@@H](C)CC)n3cc(CCCCN=C(N)N)nn3)CC2)nc(N2CCN(C(=O)CCCCCCCCCCNC(=O)[C@H](CO)n3cc(CCCSC)nn3)CC2)n1 | 53.8% (active)
C#CCOCCOCCOCCNc1nc(N2CCN(C(=O)C([C@@H](C)CC)n3cc(C(N)COC(=O)C(F)(F)F)nn3)CC2)nc(N2CCN(C(=O)[C@H](CCCCN)n3cc(C(N)CC(C)C)nn3)CC2)n1 (stereo partly drawn) | 8.45% (inactive)
CCc1cccc(NC(=O)COC(=O)C2CCN(c3ccc(C(F)(F)F)cn3)CC2)c1 | 3.82% (inactive)
Cc1cccc2cc(CN(C(=O)c3cccs3)c3ccccc3)c(=O)[nH]c12 | 1.24% (inactive)
Cc1ccc(NC(=O)CN(C)C(=O)COC(=O)c2nccnc2N)cc1 | 6.11% (inactive)
CCS(=O)(=O)N1Cc2ccccc2CC1C(=O)Nc1nc2ccc(F)cc2s1 (stereo not drawn) | 3.36% (inactive)
Cc1cc(C(=O)OCC(=O)NCc2ccco2)c(C)n1-c1ccccc1 | -0.54% (inactive)

SMILES | inhibition
COc1ccc(NC(=O)CNC(=O)Cc2ccccc2)cc1OC | -3.57% (inactive)
CCn1cc(CNC(=O)c2cc([N+](=O)[O-])c(C)c([N+](=O)[O-])c2)cn1 | -2.81% (inactive)
O=C(CSc1nc2ccccc2c(=O)n1CCCO)NC1CC1 | -4.92% (inactive)
Cc1cc2oc(=O)cc(CN3CCN(S(=O)(=O)c4cccs4)CC3)c2cc1C(C)C | -3.33% (inactive)
O=C(COc1ccccc1Cl)N1N=C(c2cccs2)CC1c1ccco1 (stereo not drawn) | 7.67% (inactive)
NC(N)=N/N=C/c1ccc(OCc2ccc(Cl)cc2Cl)cc1 | 37.2% (active)
Cc1nc2cc(NC(=O)NCc3ccccc3)ccc2o1 | -6.2% (inactive)
CC(=O)c1c(C)[nH]c(C(=O)OCC(=O)Nc2sc3c(c2C#N)CCCC3)c1C | 8.8% (inactive)
CCOc1ccc(C2/C(=C(/O)c3ccc4c(c3)CC(C)O4)C(=O)C(=O)N2CCCn2ccnc2)cc1 (stereo not drawn) | 9.12% (inactive)
CCCn1c(C)cc(-c2csc(NC(=O)CCc3nc4ccccc4c(=O)[nH]3)n2)c1C | 15.3% (active)
FC(F)(F)c1nc(-c2ccccc2)ncc1-c1nnnn1-c1ccccc1 | 0.75% (inactive)
CCN(CC(=O)NCc1cccs1)C(=O)c1ccc(OC)c(S(=O)(=O)N2CCOCC2)c1 | -5.16% (inactive)
CN1C(=O)/C(=C\c2ccc(-c3ccccc3)o2)SC1=S | -2.09% (inactive)
CCOc1cc(/C=C2/N=C(c3ccc(C(C)(C)C)cc3)OC2=O)cc(Cl)c1OS(C)(=O)=O | 16% (active)
COc1cccc(/C=N/Nc2cc(C)nc(-c3ccccc3O)n2)c1O | 6.15% (inactive)
O=C(Nc1nnc(-c2ccccc2)o1)c1cc(-c2cccs2)nc2ccccc12 | 34.7% (active)
C=CCn1c(=NC(=O)c2cccs2)sc2cc(NC(C)=O)ccc21 | 14.5% (inactive)
COc1ccc(C2C(C(C)=O)=C(O)C(=O)N2c2nccs2)cc1 (stereo not drawn) | -3.06% (inactive)
CSC1=NCCN1C(=O)Cc1cccc2ccccc12 | -1.43% (inactive)
CCC(=C/c1sc2ccc3ccccc3c2[n+]1C)/C=C1\Sc2ccc3ccccc3c2N1C | 79.3% (active)
O=S(=O)(NCc1ccc2c(c1)OCO2)c1cccc2nsnc12 | -1.4% (inactive)
Cc1nn(-c2ccccc2)c2[nH]c(C(F)(F)F)cc(=O)c12 | 2.68% (inactive)

SMILES | inhibition
O=C1C(=O)N(CC2COc3ccccc3O2)c2ccccc21 (stereo not drawn) | 18.4% (active)
COc1ccc(-c2nc3c(s2)CCc2onc(-c4ccc(Br)cc4)c2-3)cc1 | -1.07% (inactive)
CC1(C)CC(=O)C(N=Nc2ccc(S(=O)(=O)N3CCCCCC3)cc2)=C(O)C1 | -0.81% (inactive)
Cc1nc(NC(=O)C2CCCCC2)sc1C | -0.06% (inactive)
CCOc1ccc(C(O)Cn2c(=N)n(CCN3CCCCC3)c3ccccc32)cc1 (stereo not drawn) | 0.66% (inactive)
COC(=O)Cc1cc(=O)n(-c2nc3ccccc3s2)[nH]1 | 19.6% (active)
O=C(Nc1ccc(C(=O)O)cc1)/C(=C/c1ccc([N+](=O)[O-])cc1)NC(=O)c1ccccc1 | -0.04% (inactive)
Cc1ccc2nc(N(CCN(C)C)C(=O)C3=COCCO3)sc2c1 | -4.21% (inactive)
COc1ccc2c(c1)c(C(=O)N/N=C/c1cccs1)c(C)n2C | -3.65% (inactive)
NC1=NC(c2ccc([N+](=O)[O-])cc2)N(c2ccc(F)cc2)C(N)=N1 (stereo not drawn) | 1.43% (inactive)
Cc1cccc(COc2ccccc2/C=N/Nc2ccc([N+](=O)[O-])cc2)c1 | 6.78% (inactive)
COc1ccc(-c2nn(-c3ccccc3)cc2/C=C\C(=O)Nc2ccc(C(=O)O)cc2)cc1 | 23.8% (active)
Cn1c(Nc2cccc(Cl)c2)nc2ccccc21 | -3.75% (inactive)
O=C(O)c1cc([N+](=O)[O-])c(Nc2cccc3ccccc23)c([N+](=O)[O-])c1 | 3.7% (inactive)
CCCCOc1ccc(-c2nnc(-c3ccco3)o2)cc1 | 3.14% (inactive)
C#CCOCCOCCOCCNc1nc(N2CCN(C(=O)[C@H](CCCCN)n3cc(CCC(=O)O)nn3)CC2)nc(N2CCN(C(=O)[C@H](CCCCN)n3cc(CC(C)O)nn3)CC2)n1 (stereo partly drawn) | 5.96% (inactive)
CC(C)Cn1c(N)c(C(=O)COC(=O)C2CCCN2C(=O)c2cccs2)c(=O)n(C)c1=O (stereo not drawn) | 3.85% (inactive)
CC1CCCCN1C(=O)Cn1c(=O)oc2cc(S(=O)(=O)N3CCCCC3)ccc21 (stereo not drawn) | 5.73% (inactive)
COc1ccc(NC(=O)CSc2nnc(-c3ccccc3F)n2C2CC2)cc1S(N)(=O)=O | -2.33% (inactive)
O=C(COC(=O)c1ccccc1Br)Nc1nnc(-c2ccccc2)o1 | 13.9% (inactive)
CCOC(=O)c1c(S(=O)(=O)Nc2ccc(CN3CCC(C)CC3)cc2)c(C)n(C)c1C | 2.36% (inactive)
COc1ccc(CN(C)C(=O)c2cc(-c3ccc(C)cc3C)nc3ccccc23)c(OC)c1OC | 1.42% (inactive)

SMILES | inhibition
COC(=O)CCCC1=CC2=C(c3ccccc3)C(=O)C(C)(OC(=O)C3CCCC3)C(=O)C2=CN1c1ccc(OC)cc1 (stereo not drawn) | -4.53% (inactive)
Cc1nc2c(C(=O)NCc3ccc4c(c3)OCO4)c[nH]n2c(=O)c1Cc1ccccc1F | 42.6% (active)
Cc1cc(Nc2ccc(Br)cc2F)n2ncnc2n1 | -2.4% (inactive)
COc1ccc(S(=O)(=O)N2CCOC2CNC(=O)C(=O)NCc2ccncc2)cc1OC (stereo not drawn) | -2.33% (inactive)
CC(=O)Nc1ccc(C(=O)Nc2nc(-c3cc(C)n(Cc4ccccc4)c3C)cs2)cc1 | 3.86% (inactive)
COc1cc(S(=O)(=O)N2CCOCC2)ccc1NC(=O)COc1ccc(N(C)S(=O)(=O)c2ccc(C)cc2)cc1 | 5.5% (inactive)
O=C(Nc1ccc(C(=O)N2CCOCC2)cc1)Nc1cccc(C(F)(F)F)c1 | 0.27% (inactive)
COC(=O)Nc1ccc(S(=O)(=O)Nc2cc(OC)nc(OC)n2)cc1 | 0.14% (inactive)
O=C(/C=C/c1ccco1)Nc1cccc(-c2nc3ccccc3[nH]2)c1 | -1.53% (inactive)
COc1cccc(/C=N/NC(=O)c2[nH]nc3c2CCc2ccccc2-3)c1O | 25% (active)
CS(=O)(=O)c1ccc2c(c1)SC1=NC(=O)/C(=C/c3ccco3)C(=N)N12 | 24.5% (active)
Cc1cnc(C(=O)N2CCCC(C(=O)c3ccc(C(F)(F)F)cc3)C2)cn1 (stereo not drawn) | -4.22% (inactive)
CCn1c(COc2cccc(OC)c2)nnc1SCC(=O)N1CCOCC1 | -1.11% (inactive)
CCCn1nc(C(=O)Nc2ccc3nc(C)sc3c2)c2ccccc2c1=O | -3.9% (inactive)
CC(=O)Nc1ccc(C(=O)NNC(=O)CCCCC(=O)NNC(=O)c2ccc(NC(C)=O)cc2)cc1 | -4.34% (inactive)
Cc1cc(S(=O)(=O)NCC(C)C)ccc1OCC(=O)NC1CC1 | -3.62% (inactive)
CC1CCCCN1S(=O)(=O)c1ccc(C(=O)Nc2nnc(-c3cccs3)o2)cc1 (stereo not drawn) | 25.9% (active)
N=c1c2c3c(sc2nc2n1CCCCC2)CCCC3 | -1.9% (inactive)
C=C(Br)Cn1c(CCCC)nc2ccccc21 | -2.53% (inactive)
CN1C(=O)c2ccc(C(=O)Nc3ccc(Br)cn3)cc2C1=O | -4.13% (inactive)
Cc1cc(-c2csc(N)n2)c(C)n1-c1ccccc1 | 25.1% (active)
CCOC(=O)C1=C(O)/C(=C/c2ccc(OCC(=O)Nc3ccc(C)cc3)cc2)N=C1C | 15.1% (inactive)
